From PubChem BioAssay
CYP2C19 activ = cytochrome P450 2C19 (human) activation; P33261; recombinant CYP2C19, luciferin-H EGE luminescence; stronger effect = higher value; 0 = fully inhibited enzyme, 1 = untreated enzyme; activation factor at 5 µM; 96,000 tested, under 10 active; AID 1025;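 active = activation factor of at least 2 at 5 µM in the primary screen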
Target sequence (P33261 whole entry, looked up): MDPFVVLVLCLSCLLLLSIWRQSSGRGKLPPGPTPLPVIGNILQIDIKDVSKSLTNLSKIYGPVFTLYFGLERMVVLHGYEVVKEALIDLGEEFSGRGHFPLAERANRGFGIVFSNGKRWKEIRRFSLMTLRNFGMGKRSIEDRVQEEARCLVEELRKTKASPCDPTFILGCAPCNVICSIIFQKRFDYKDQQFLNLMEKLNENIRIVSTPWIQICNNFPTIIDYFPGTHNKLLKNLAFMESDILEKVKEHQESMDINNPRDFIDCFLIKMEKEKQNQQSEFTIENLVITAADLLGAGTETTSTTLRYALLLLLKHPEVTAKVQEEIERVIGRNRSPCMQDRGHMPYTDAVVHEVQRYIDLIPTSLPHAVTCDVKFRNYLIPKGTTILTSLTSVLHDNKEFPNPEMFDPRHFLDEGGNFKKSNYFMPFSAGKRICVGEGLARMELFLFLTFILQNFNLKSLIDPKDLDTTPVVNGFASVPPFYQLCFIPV
CYP2C9 act = activators of human CYP2C9; P11712; recombinant CYP2C9, luciferin-H conversion, luminescence; stronger effect = higher value; factor 1 = untreated enzyme, 0 = blocked; activation factor at 5 µM; 1.4% of 96,000 active; AID 1024;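 active = activation factor of 2 or more for CYP2C9 at a 5 µM dose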
CYP2C9 inhib = human CYP2C9 inhibition. P11712. CYP2C9 Supersomes, luciferin-H conversion, luminescence. inhibition, % at 5 µM. 20% of 96,000 active. AID 777;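 active = blocking of liver enzyme CYP2C9 beyond about 50% at 5 µM, limit read from the data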
EphB4 ephrin blk = blocks human EphB4 binding to ephrin-B2; P54760; EphB4 LBD / TNYL-RAW-Alexa532 peptide, fluorescence polarization; inhibition, % at 7 µM; 0.15% of 97,000 active;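 active = inhibition above the screen-wide mean inhibition plus 3 SD, cut at about 15% in these data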
CYP2C19 inhib = blocks human cytochrome P450 2C19. P33261. CYP2C19 Supersomes, luciferin-H EGE luminescence, 30 min. inhibition, % at 5 µM. 21% of 96,000 active. AID 778;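 active = CYP2C19 inhibition above a set limit at 5 µM in the primary screen, cut at about 50% in these data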
Numbers stand for hits; 0 = inactive; - = no result shown. An excerpt weighted towards active compounds, which were near 27% of everything screened.

SMILES	CYP2C19 activ	CYP2C9 act	CYP2C9 inhib	EphB4 ephrin blk	CYP2C19 inhib
Fc1ccc(-c2cnc[nH]2)cc1	0	0	76	0	55
COc1cc(-c2nnc(SCc3ccccc3Cl)o2)cc(OC)c1OC	0	0	0	0	0
O=C(c1ccco1)N1CCN(c2ncnc3scc(-c4ccccc4)c23)CC1	0	0	0	0	0
Cc1ccc(S(=O)(=O)N2CCN(C(=O)CSc3nc4ccccc4o3)C2)cc1	0	0	0	0	87.5
Nn1c(Cc2cccc3ccccc23)nnc1SCn1nnc2ccccc2c1=O	0	0	0	0	0
CC12CCC(C(=O)N3CCCc4ccccc43)(CC1=O)C2(C)C (stereo not drawn)	0	0	0	0	0
CCOC(=O)C1CCN(Cc2oc(CO)cc(=O)c2O)CC1	0	0	0	0	0
O=C(Nc1ccccc1C(=O)NCCN1CCOCC1)c1ccco1	0	0	0	0	0
CS(=O)(=O)Nc1ccccc1C(=O)Nc1cccc(Cl)c1	0	0	67.6	0	0
COc1ccc2c(c1)c1ncn(CCN3CCCCC3)c(=O)c1n2C	0	0	56.2	0	0
CCc1nnc(NC(=O)C(C)C)s1	0	0	0	0	0
CC1CCCCC1NC(=O)Cn1nnc(-c2ccc(Cl)cc2)n1 (stereo not drawn)	0	0	0	0	71
Cc1ccc(C(=O)/C=C/c2ccc3c(c2)OCO3)o1	0	0	0	0	54
Cc1sc2nc(C)n(/N=C/c3ccccc3)c(=O)c2c1C	0	0	0	0	77
COc1ccc(NC(=S)Nc2ccc(F)cc2)c(OC)c1	-	-	-	0	-
Cc1[nH]nc(-c2ccc(O)c(C)c2O)c1-c1cnn(-c2ccccc2)c1	0	0	99.1	0	99.2
CC(C)(Oc1ccc(Cl)cc1)C(=O)NCCCn1ccnc1	0	0	87	0	100
Cc1cc(NC(=O)CSc2nc(C3CC3)nc3sc(C)c(C)c23)no1	0	0	63	0	0
N#CC1=C(N)N(c2ccc(Oc3ccccc3)cc2)C(=O)C1	0	0	52.3	0	0
CCOc1ccc(NC(=O)CSC2=C(C#N)C(c3ccc4c(c3)OCO4)CC(=O)N2)cc1 (stereo not drawn)	0	0	0	0	0
CCCn1c(=O)c(C(=O)c2ccccc2)nc2ccccc21	0	0	0	0	0
O=C(CN(Cc1ccco1)C(=O)CNS(=O)(=O)c1ccccc1)NCc1ccc(F)cc1	0	0	62.1	0	61.3
CCCn1c(=NC(C)=O)c(C#N)cc2c(=O)n3cccc(C)c3nc21	-	-	-	0	-
CCCCOC(=O)CCn1[nH]c(=O)c2ccccc2c1=O	0	0	91.6	0	84.5
O=c1[nH]c(=O)n(Cc2ccccc2)c2c1C(C(F)(F)F)(C(F)(F)F)N=C(c1ccco1)N2	0	0	0	0	0
SMILES	CYP2C19 activ	CYP2C9 act	CYP2C9 inhib	EphB4 ephrin blk	CYP2C19 inhib
COC(=O)C(C(C)=O)C1=C/C(=N\S(=O)(=O)c2ccc(C)cc2)c2ccccc2C1=O (stereo not drawn)	0	0	89	0	90
COc1ccccc1NC(=O)c1oc2ccccc2c1NC(=O)c1ccco1	0	0	0	0	0
COc1cc(CO)ccc1Oc1nnnn1-c1ccc(C(N)=O)cc1	0	0	0	0	0
CC(C)Oc1ccc(C(=O)NCc2cccs2)cc1	0	0	0	0	70.5
O=S(=O)(Nc1ccc(-n2cccc2)cc1)c1ccc(Cl)cc1Cl	0	0	100	0	100
Cc1c(C)[n+](=O)c(-c2ccc(F)cc2)c(C)n1[O-]	0	0	0	0	0
Cc1oc(-c2ccccc2F)nc1CS(=O)(=O)CC(=O)N1CCN(c2ccccc2)CC1	0	0	65	0	60
Cc1cc(C)n(C(=O)CCN2C(=O)c3ccccc3C2=O)n1	0	0	0	0	0
COc1cccc(OC)c1C(=O)Nc1ccc(S(=O)(=O)Nc2cc(C)nc(C)n2)cc1	0	0	0	0	0
CN(CC(=O)O)S(=O)(=O)c1cccs1	0	0	0	0	0
CSc1ccc(S(=O)(=O)NCc2ccc(Cl)cc2Cl)cc1	0	2.4	0	0	86
COC(=O)c1ccsc1NC(=O)CSc1nnnn1-c1ccccc1SC	0	2	0	0	0
CCn1c(=O)c2cc(S(=O)(=O)NCc3ccccc3)ccc2n(CC)c1=O	0	0	0	0	0
COc1ccc(C(=O)Nc2cc(C(F)(F)F)ccc2Cl)cc1OC	0	2.5	0	0	0
O=C1c2ccccc2C(=O)N1CSc1nnnn1-c1ccccc1	0	2.1	0	0	83.0
Cc1nc2sc(C(c3cccs3)N3CCOCC3)c(O)n2n1 (stereo not drawn)	0	0	0	0	0
COc1ccc(OC2C(=O)N(c3ccc(F)cc3)C2c2ccc(OC)c(OC)c2)cc1 (stereo not drawn)	0	0	0	0	0
O=C(O)c1ccc(-c2cccc(Cl)c2)o1	-	-	-	0	-
CC(C)(C)NC(=O)CSc1nncn1NCc1ccccc1	0	0	0	0	0
CCOC(=O)N(Cc1ccccc1)C(C(=O)O)C(C(=O)O)N(Cc1ccccc1)C(=O)OCC (stereo not drawn)	0	0	0	0	0
CCOC(=O)c1ccc2nc(C(F)(F)F)[nH]c(=O)c2c1	0	0	60	0	0
CCCCNC(=O)c1cc2c(=O)n3cccc(C)c3nc2n(Cc2ccccc2)c1=N	0	0	64.4	-	0
Cc1nnc(SCC(=O)Nc2ccc(Cl)cn2)[nH]c1=O	-	-	-	0	-
Clc1ccccc1CSc1nc2ccncc2[nH]1	0	0	0	0	99
CCCC(=NCC(=O)O)C1=C(O)C(C(=O)OC)C(C)(C)CC1=O (stereo not drawn)	0	0	0	0	0
SMILES	CYP2C19 activ	CYP2C9 act	CYP2C9 inhib	EphB4 ephrin blk	CYP2C19 inhib
Cc1ccc(C(=O)NNC(=O)C2CCN(c3nccc(C)n3)CC2)cc1	0	0	50	0	0
CCN(CC)c1ccc(NC(=O)c2cnn(CC)c2)cc1	0	0	0	0	0
CCc1nnc(NC(=O)CSc2nnc(-c3c[nH]c4ccccc34)n2C)s1	0	0	0	0	0
CCCCOCCCNC(=O)c1ccc2c(c1)OCO2	0	0	0	0	0
O=C(CSc1nnnn1-c1ccccc1)CSc1nnnn1-c1ccccc1	0	0	71.5	0	98.5
COc1ccc(Nc2nc(N)nc(CN3CCOCC3)n2)cc1	0	0	0	0	0
CCc1cccc(NC(=O)Nc2cccs2)c1	0	0	0	0	0
CC1Cc2ccccc2N1c1ncnc2c1nnn2Cc1ccccc1 (stereo not drawn)	0	0	65	0	0
CCOc1ccc(C2CC(=O)NC(SC)=C2C#N)cc1 (stereo not drawn)	0	0	56.2	0	0
CCOc1ccc(OCC)c(S(=O)(=O)NCc2cccnc2)c1	-	-	-	0	-
C=CCSc1nnc(-c2c[nH]c3ccccc23)n1CC	0	0	0	0	79
CCOC(=O)c1sc2nc(CC(=O)OC)nc(N3CCN(c4ccc(OC)cc4)CC3)c2c1C	0	0	95.6	0	88.7
CCOc1cc(CNc2ccc3c(c2)CCC3)ccc1O	0	0	77.4	0	90.8
